Screening results from PubChem.
CHX counter – affects cycloheximide protein synthesis inhibition readout, counter-screen; AID 2314; max response, %; cell reporter, cycloheximide protein synthesis inhibition counterscreen; 300,000 compounds, 12% hits; in the data active means max response mostly above about 13%, no sharp cut-off; inactive means mostly below about 14%; further: read at 38.3 µM for the half of the compounds with a filed dose; 0% is about no effect
Lassa entry inh – blocks Lassa virus binding to or entry into cells | Lassa virus pseudotype entry inhibition, cell reporter | Potency, µM (doses to about 37.9 µM), for the others: at the top dose activity change, negative = inhibition, actives largely listed as inhibitors | 300,000 compounds, 1.2% hits; calls by dose curve; tested in HEK293 cells; further: potency means the concentration at half of the fitted maximal effect; on the % scale 0 is the no-effect control and ±100 the full control effect; nearly all actives have a fitted effect of over 50% in size
Marburg entry inh – Marburg virus entry inhibition; 300,000 compounds, 1.8% hits; Potency, µM (doses to about 37.8 µM), inactives show at the highest dose activity change, negative = inhibition, actives largely listed as inhibitors; Marburg virus pseudotyped entry inhibition, cell reporter; calls by dose curve; tested in HEK293 cells; further: potency means the concentration at half of the fitted maximal effect; on the % scale 0 is the no-effect control and ±100 the full control effect
Shiga toxin inh – Shiga toxin inhibition | Vero cells, Shiga toxin protein synthesis inhibition reporter | inhibition, % at 38.7 µM | 290,000 compounds, 9.2% hits; in the data active means inhibition mostly above about 28%, no sharp cut-off; inactive means mostly below about 43%; further: 0% is about no effect
Pf growth 96h – P. falciparum growth inhibition at 96 hours. P. falciparum luciferase reporter growth, 96 h. Potency, µM (highest dose often 28.7 µM), for inactives: at the highest dose activity change, negative = inhibition, usual class: inhibitors. 320,000 compounds, 6.9% hits; further: potency means the concentration at half of the fitted maximal effect; on the % scale 0 is the no-effect control and ±100 the full control effect
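Luminescence readout: decreased luciferase signal marks inhibited growth of reporter-expressing P. falciparum in infected red cells (2% hematocrit, 0.05% parasitemia final), exposed to compound two generations (96 h, 37 C, 5% CO2).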
Pf growth 48h – P. falciparum growth inhibition at 48 hours (one generation). P. falciparum luciferase growth in erythrocytes, 48 h. Potency, µM (top dose mostly 28.7 µM), for the others: at the top dose activity change, negative = inhibition, hits mostly inhibitors. 310,000 compounds, 5.9% hits. AID 504832; further: potency means the concentration at half of the fitted maximal effect; on the % scale 0 is the no-effect control and ±100 the full control effect
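Erythrocytes infected with P. falciparum carrying an integrated firefly luciferase reporter (2% hematocrit, 0.1% parasitemia final) were exposed to compounds in RPMI 1640 with 0.5% Albumax at 37 C, 5% CO2. Growth inhibition was scored as reduced luminescence.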
* hit, by the source's call; ? = inconclusive; . = not tested or not shown; [ ] = another dose, or the depositor's remark. The list is not random: actives were taken first. Their share in the collection is about 19%. Unless noted, the call rests on the fitted dose curve; in most records, active means well fitted inhibition curve with a large enough effect; inconclusive means small, poorly fitted or top-dose-only effect, or another doubt; inactive means no such curve, though single readings can be large or run the other way.

SMILES | CHX counter | Lassa entry inh | Marburg entry inh | Shiga toxin inh | Pf growth 96h | Pf growth 48h
COc1ccc(CC(=O)NCc2ccco2)cc1OC | -7 | -1% | 18% | -23 | . | -2%
O=C(/C=C/c1c[nH]c2ccccc12)c1c(O)n(CCc2ccccc2)c(=O)[nH]c1=O | 21* | ? | 4%[46.1 µM] | 29 | 11% | -27%
O=C(O)/C=C/C(=O)Nc1cccc2cccnc12 | -3 | . | . | 33 | 3% | 20%
O=C(NC(=S)NCCN1CCOCC1)c1ccccc1 | 12 | . | . | 43 | ? | 10%
Nc1cc(N)nc(SCc2cc([N+](=O)[O-])cc3c2OCOC3)n1 | 14 | . | . | 27 | ? | -11%
COCCN(C)C(=O)CCc1nnc(Cc2ccc(-c3ccccc3)cc2)o1 | 10 | . | . | -15 | -10% | -11%
CN1CCc2c(sc3c2C(=O)NC(c2ccco2)N3)C1 (stereo unspecified) | 4 | 21% | 8% | -1 | ? | 1%
O=[N+]([O-])c1ccc(N2CCCCC2)cc1NCCOc1ccccc1 | -2 | -2% | ? | -3 | 13µM* | 25%
CN(C)c1ccc(C(=C2C=CC(=[N+](C)C)C=C2)c2ccccc2)cc1 | 8 | . | . | -1 | 3.8µM* | 7.6µM*
COc1c(C(=O)NCCSC(C)(C)C)ccc2ccccc12 | 13* | ? | 16% | 39* | ? | 13%
Nc1nc(N)nc(COc2ccccc2)n1 | 42* | -8% | ? | 96* | 6% | 210%
CCOC(=O)N1CCN(c2c(Nc3ccc4c(c3)OCCO4)c(=O)c2=O)CC1 | 53* | . | . | 64* | -28% | .
CN(c1ccccc1)S(=O)(=O)c1nnc(NC(=O)c2ccco2)s1 | -3 | 7%[46.1 µM] | . | -6 | 3.7µM* | -8%
O=C(Cc1ccccc1)Nc1ccc2oc(-c3cccnc3)nc2c1 | 21 | -12% | -15% | 34* | . | -29%
CCOC(=O)C1(c2ccccc2)CCN(CC(=O)Nc2ccc(C)cc2)CC1 | 1 | -11% | -22% | -12 | ? | -23%
CN1CCN(c2ccc(NC(=O)COc3ccccc3Cl)cc2)CC1 | 26* | 2% | -5%[46.1 µM] | 76* | -13% | 12%
O=C(Nc1ccccc1C(F)(F)F)c1cc2nc(-c3ccccc3)cc(-c3ccccc3)n2n1 | . | 2%[46.1 µM] | . | . | . | .
Cc1cccc(OP(N)(=O)Oc2cccc(C)c2C)c1C | -3 | . | . | 19 | -2% | -5%
Cn1c(CNc2nc3ccccc3n2C)nc2ccccc21 | 68* | 21% | -1% | 77* | 138% | 282%
COC(=O)COc1ccc(Cl)cc1C1Nc2ccccc2C(=O)N1c1ccc(OC)cc1 (stereo unspecified) | 12 | 1% | -2% | 15 | 73% | 24%
O=c1cc(COc2ccc(Cl)c(Cl)c2)nc2sccn12 | 20* | 5% | 14% | 6 | 13% | 74%
Cc1ccc(S(=O)(=O)Nc2cc(Cl)c(O)c3ncccc23)cc1 | -2 | ? | ? | 13 | -5% | 7.4µM*
COC(=O)[C@H]1Cc2c([nH]c3ccccc23)[C@H](c2ccccc2)N1 | -2 | . | . | 3 | 3% | -7%
CC(=O)Nc1cccc(-c2csc(NCc3ccccc3)n2)c1 | 11* | . | . | 3 | 10µM* | ?
Cc1cccc(NC(=O)CN2C(=O)/C(=C3\SC(=S)N(CC4CCCO4)C3=O)c3ccccc32)c1 (stereo unspecified) | -3 | . | . | -3 | 38% | 31%
SMILES | CHX counter | Lassa entry inh | Marburg entry inh | Shiga toxin inh | Pf growth 96h | Pf growth 48h
COCCNC(=O)CSc1nnc(-c2ccccc2)c(-c2ccccc2)n1 | 9 | 9%[46.1 µM] | ? | 2 | ? | 13%
N#CCCNS(=O)(=O)c1ccc(C(=O)OCC(=O)Nc2ccc3c(c2)OCO3)cc1 | . | . | . | . | -20% | -11%
O=C(Nc1ccc(Cl)c(Cl)c1)Nc1nccs1 | 34* | . | . | 69* | -100% | ?
Cc1ccc(S(=O)(=O)/N=C(\CCl)N2CCOCC2)cc1 | -2 | ? | ? | 1 | ? | 13µM*
Cc1cc(OCC(=O)N[C@@H](CSCc2ccccc2)C(=O)O)c2c(C)c(C)c(=O)oc2c1 | -1 | . | . | -10 | 10µM* | ?
O=C(NC(=S)N1CCCc2ccccc21)c1ccc(Br)cc1 | 22* | 1% | -4% | 32 | ? | -2%
CC(=O)Nc1nc(-c2ccc3c(c2)CCN3C(=O)C2CC2)c(C)s1 | 7 | 14%[46.1 µM] | ? | 14 | -2% | -7%
COc1ccc(-c2c(C)oc3c(CN4CCN(C)CC4)c(O)ccc3c2=O)cc1 | -2 | . | . | -4 | ? | -5%
c1ccc(CN2CCN(c3nc4ccccc4n4cnnc34)CC2)cc1 | -5 | . | . | 4 | -5% | .
CCC1CCCCN1CCCNC(=O)c1ccc(CS(=O)(=O)Cc2ccccc2F)o1 (stereo unspecified) | 1 | 4% | -23% | -3 | 23% | -5%
CN1CCN(c2ccc(NC(=O)c3cc4ccccc4o3)cc2)CC1 | 33* | . | . | 57 | -2% | 1%
Cn1c(=O)c2[nH]c(-c3ccccc3)c(O)c2n(C)c1=O | -1 | 3% | -6% | -2 | 0% | -15%
Brc1ccccc1/C=N/Nc1ccccn1 | 24* | ? | ? | 51* | 144% | 99%
CCc1nn(C(C)C(=O)NCc2cccc(Cl)c2)c(=O)c2cc3occc3n12 (stereo unspecified) | 2 | . | . | 18 | -21% | 3%
CC1(c2ccc3ccccc3c2)NC(=O)N(CC(=O)Nc2cccc(S(=O)(=O)N3CCOCC3)c2)C1=O (stereo unspecified) | -3 | 0% | ? | 18 | ? | -13%
CN(C)CCCN(C(=O)CCS(=O)(=O)c1ccccc1)c1nc2cc3c(cc2s1)OCO3 | 9.9* | ? | ? | 17 | 23% | 18%
CCOC(=O)CSc1c(-c2ccccc2)c2cc(Cl)ccc2[nH]c1=O | -6 | -11% | ? | -5 | ? | -10%
COC(=O)c1sccc1NC(=O)C1C2C=CC(C2)C1C(=O)O (stereo unspecified) | -6 | 4% | 15%[46.1 µM] | -2 | 17% | 8%
O=C(NCCc1cccs1)C(c1ccccc1)c1ccccc1 | 0 | . | . | 19 | 12µM* | -35%
